Screening data: PubChem, National Center for Advancing Translational Sciences (NCATS)
Pf growth 96h – Primary qHTS for delayed death inhibitors of the malarial parasite plastid, 96 hour incubation; P. falciparum luciferase reporter growth, 96 h; Potency, µM (highest dose often 28.7 µM), usual class: inhibitors; 320,000 compounds, 6.9% hits; AID 504834, 2011
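Two parasite generations (96 h, 37 C, 5% CO2) of compound exposure in infected erythrocytes (0.05% parasitemia, 2% hematocrit). Luciferase-reporter P. falciparum; decreased luminescence indicates inhibited growth, aimed at apicoplast-acting delayed death.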
SARS PLpro yeast – qHTS of Yeast-based Assay for SARS-CoV PLP; S. cerevisiae expressing SARS-CoV PLpro, growth rescue; Potency, µM (top dose mostly 32.9 µM), usual class: activators; 330,000 compounds, 0.19% hits; calls by dose curve; further: nearly all actives have a fitted effect of over 55% in size
Shiga inhibitor – A qHTS for Small Molecule Inhibitors of Shiga Toxin; Vero cells, Shiga toxin protein synthesis inhibition reporter; inhibition, % at 38.7 µM; 290,000 compounds, 9.2% hits; AID 2315, 2010; in the data active means inhibition mostly above about 28%, no sharp cut-off; inactive means mostly below about 43%
Pf growth 48h – Primary qHTS for delayed death inhibitors of the malarial parasite plastid, 48 hour incubation; P. falciparum luciferase growth in erythrocytes, 48 h; Potency, µM (titrated, usually from 28.7 µM), hits mostly inhibitors; 310,000 compounds, 5.9% hits
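Growth was read as firefly luciferase luminescence after a 48 h, 37 C, 5% CO2 exposure of compounds to reporter-bearing P. falciparum cultures (0.1% parasitemia, 2% hematocrit final) in Albumax-supplemented RPMI 1640.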
AMA1 RON2 block – qHTS for Inhibitors of AMA1-RON; Towards Development of Antimalarial Drug Lead: Primary Screen. AlphaScreen AMA1-biotinylated RON2 peptide binding. AID 720542, 2013. Potency, µM (series often up to 58.2 µM), actives largely listed as inhibitors. 360,000 compounds, 0.2% hits; further: nearly all actives have a fitted effect of over 45% in size
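AMA1 (3D7) with his tag at 25 nM final met compounds first, then biotinylated RON2 peptide at 25 nM; detection used donor plus acceptor beads, 10 µg/mL apiece, read by AlphaScreen after 30 min at room temperature.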
Cycloheximide cs – Cycloheximide Counterscreen for Small Molecule Inhibitors of Shiga Toxin | 300,000 compounds, 12% hits | max response, % | cell reporter, cycloheximide protein synthesis inhibition counterscreen | AID 2314, 2010; in the data active means max response mostly above about 13%, no sharp cut-off; inactive means mostly below about 14%; further: read at 38.3 µM for the half of the compounds with a filed dose
Of the large screens only hits and unclear results are named; the others gave an inactive call. Hits are enriched below; roughly 19% of the tested compounds scored in any of these assays. Unless noted, the call rests on the fitted dose curve; in most records, active means well fitted curve in the direction sought with a large enough effect; inconclusive means small, poorly fitted or top-dose-only effect, or another doubt; inactive means no such curve, though single readings can be large; an effect the other way counts as inactive or inconclusive.

COc1cc(OC)cc(C(=O)n2cnnc2N)c1	Pf growth 96h inconclusive (no result: Pf growth 48h)
COc1ccc(S(=O)(=O)N2CN(Cc3ccco3)c3nc4ccccc4nc32)cc1	Pf growth 48h 12µM
COc1ccc2[nH]c3c(c2c1)CCN1C(=O)C(CC(=O)NC(C)(C)C)C[C@H](C(=O)N(C(C)C)C(C)C)[C@@]31C (stereo partly drawn)	none (no result: Pf growth 96h, Shiga inhibitor, Pf growth 48h, Cycloheximide cs)
CCc1nc2c(OCCOc3ccc(F)cc3)cccn2c1N(C)C(=O)CC(C)C	none (no result: Pf growth 96h, SARS PLpro yeast, Shiga inhibitor, Pf growth 48h, Cycloheximide cs)
COc1ccc(CCC(C)NCc2cccc(Br)c2)cc1 (stereo not drawn)	Pf growth 96h 8.28µM
OCCC1CN(Cc2cc3c(cc2Cl)OCO3)CCN1Cc1ccccc1 (stereo not drawn)	Pf growth 96h 10µM, Pf growth 48h inconclusive
CC(=O)Oc1cc(C(=O)OCC(=O)NC23CC4CC(CC(C4)C2)C3)cc(OC(C)=O)c1OC(C)=O	AMA1 RON2 block 20µM (no result: Pf growth 96h, SARS PLpro yeast, Shiga inhibitor, Pf growth 48h, Cycloheximide cs)
CCOc1c(Br)cc(CNC2CCCCCCC2)cc1OC	Pf growth 48h 10.4µM
COCCNC(=O)CN(C(=O)CCC(=O)Nc1nccs1)c1ccc2c(c1)OCO2	Pf growth 96h inconclusive
CCCCC(=O)OCC(=O)[C@]1(O)Cc2c(O)c3c(c(O)c2[C@H](OC2CC(NC(=O)C(F)(F)F)C(O)C(C)O2)C1)C(=O)c1c(OC)cccc1C3=O (stereo partly drawn)	Pf growth 96h 2.4µM, Pf growth 48h 3.4µM (no result: SARS PLpro yeast, Shiga inhibitor, AMA1 RON2 block, Cycloheximide cs)
O=S(=O)(/N=C(/Nc1ccc(Cl)cc1Cl)c1ccccc1)c1cccs1	Pf growth 96h inconclusive
COC(=O)Cc1c(C)c2ccc(OC3CCCCC3=O)c(C)c2oc1=O (stereo not drawn)	none
Cc1cccc(OCCCOc2cccc3cccnc23)c1C	Pf growth 48h inconclusive, Cycloheximide cs 20.8
O=c1oc2ccccc2c(O)c1CN1CCCCC1	Pf growth 96h 15µM
Cc1ccc(S(=O)(=O)N2C[C@H]3N(C(=O)OC(C)C)N(C(=O)OC(C)C)C[C@H](OC(=O)NCc4ccccc4F)[C@@]3(O)C2)cc1	none (no result: Pf growth 96h, SARS PLpro yeast, Shiga inhibitor, Pf growth 48h, Cycloheximide cs)
O=S(=O)(NC1c2cccc3cccc(c23)C1Sc1ncccn1)c1ccccc1 (stereo not drawn)	Pf growth 96h inconclusive, Pf growth 48h inconclusive
COc1cc(C(C)=O)ccc1OCC(=O)OCCCOC(=O)COc1ccc(C(C)=O)cc1OC	none
CC1CCCC(C)N1CCCNC(=O)CN1C(=O)c2cccnc2Oc2ccc(Cl)cc21 (stereo not drawn)	none
Cn1c(=O)c(C(=O)c2ccc(S(C)(=O)=O)c(Cl)c2Cl)c(O)c2ccccc21	none (no result: Pf growth 96h, SARS PLpro yeast, Shiga inhibitor, Pf growth 48h, Cycloheximide cs)
Cc1ccccc1/C=C1\Oc2ccccc2C1=O	none (no result: Pf growth 96h, Shiga inhibitor, Pf growth 48h, Cycloheximide cs)
O=C(CNS(=O)(=O)c1ccc2ccccc2c1)OCC(=O)c1ccc(Br)s1	none (no result: Pf growth 96h)
Cc1cc(=O)oc2cc(OCC(=O)N3CCN(C(=O)C4COc5ccccc5O4)CC3)c(Cl)cc12 (stereo not drawn)	Pf growth 96h 13µM
CCN(Cc1ccccc1)C(=O)c1ccc(NC(=O)c2ccc(OC)cc2)cc1	none
CCCCN(CCCC)CC(O)c1cc(Cl)cc2c1-c1ccc(Cl)cc1/C2=C/c1ccc(Cl)cc1 (stereo not drawn)	Pf growth 96h 0.0213µM, Pf growth 48h 0.0151µM (no result: SARS PLpro yeast, Shiga inhibitor, AMA1 RON2 block, Cycloheximide cs)
O=C(O)COc1nn(Cc2ccccc2)c2ccccc12	Pf growth 96h inconclusive (no result: SARS PLpro yeast, Shiga inhibitor, AMA1 RON2 block, Cycloheximide cs)
Oc1ccc2ccccc2c1CN1CCCCC1	none (no result: Pf growth 96h, SARS PLpro yeast, Shiga inhibitor, Pf growth 48h, Cycloheximide cs)
CCCCc1ccc(Nc2ncnc3nc[nH]c23)cc1	Cycloheximide cs 22.6 (no result: Pf growth 48h)
Cc1ccc(OC(=O)c2ccc(C)c(C)c2)cn1	Pf growth 96h inconclusive, Shiga inhibitor 52, Cycloheximide cs 34
CC[C@]12C(=O)N(C)C[C@H]([C@@H]3C(=O)N(Cc4ccccc4)C(=O)[C@@H]31)N2C(=O)c1ccc(F)cc1	none (no result: Pf growth 96h, SARS PLpro yeast, Shiga inhibitor, Pf growth 48h, Cycloheximide cs)
COc1ccccc1C1=NOC(COC(=O)c2ccc(Br)cc2)C1 (stereo not drawn)	none
O=C(Nc1ccccc1)NC1CCCc2ccccc21 (stereo not drawn)	Pf growth 48h inconclusive
c1ccc2oc(-c3[nH]ncc3CN(Cc3ccncc3)CC3CCCO3)cc2c1 (stereo not drawn)	Pf growth 96h inconclusive, Pf growth 48h inconclusive
O=C(COC(=O)Cc1ccc(Br)cc1)NC1CCCCCC1	none
Nc1cc(=O)[nH]c(SCC(=O)NNC(=O)Cc2ccccc2)n1	none
Cc1ccc(NC(=O)Nc2cccc([N+](=O)[O-])c2)cc1F	Pf growth 96h inconclusive, Shiga inhibitor 54, Cycloheximide cs 31
CC1Sc2ccc(C(=O)Nc3ccccc3OC(F)F)cc2NC1=O (stereo not drawn)	none (no result: Shiga inhibitor, Cycloheximide cs)
Clc1ccc2nc(CSc3nnc4ccccn34)cn2c1	Shiga inhibitor 92, Cycloheximide cs 38
COCCCN1Cc2cccc(C(=O)O)c2C1=O	Pf growth 96h 8.28µM (no result: Pf growth 48h)
CCn1c(=O)n(CC)c2cc(N3CCCC3)c(NC(=O)c3ccc(OC)c(Br)c3)cc21	Pf growth 48h 13µM
CC1CC(C)CN(C(=O)CCCn2c(=O)c3cccn3c3cccnc32)C1 (stereo not drawn)	Pf growth 96h 12µM, Pf growth 48h inconclusive
CC(C)N(C(=O)CSc1nnc(NC(=O)C2CCC2)s1)C(C)C	Pf growth 96h inconclusive, Pf growth 48h 6.6µM
COCCN=c1scc(-c2cccs2)n1/N=C/c1ccc(O)c(O)c1O	Pf growth 96h 4.1µM, Shiga inhibitor 55, Pf growth 48h 9.3µM, Cycloheximide cs 32
CCC(=O)Nc1nc2ccc(NC(=O)c3cc(OC)c(OC)c(OC)c3)cc2s1	Pf growth 48h inconclusive
CSCCC(NC(=O)c1ccc(Cl)cc1)C(=O)OCC(=O)c1ccc[nH]1 (stereo not drawn)	none
COCCNC(=S)N1CCN(c2nc(-c3cccc(OC)c3)cs2)CC1	Pf growth 96h inconclusive
CSc1nc(N(C)NC(=O)c2ccc(Cl)cc2)c2ccccc2n1	Pf growth 96h 3.7µM, Pf growth 48h 3.29µM
COc1ccc(Oc2ccc(S(=O)(=O)N3CCCCC3)cc2S(=O)(=O)N2CCCCC2)cc1	Pf growth 96h inconclusive, Pf growth 48h 10µM
COc1cc(CCCN2C(=O)C(=O)NC[C@@H]2c2ccccc2)cc(OC)c1OC	none
CC(NC(=O)c1ccc(Cl)c(S(=O)(=O)N2CCCCCC2)c1)c1cccnc1 (stereo not drawn)	Pf growth 96h inconclusive, Pf growth 48h 12µM (no result: Shiga inhibitor, Cycloheximide cs)
COc1ccc2c(c1)[C@@H]1[C@H](CO2)[C@H](c2ccccc2)[C@]2(C)C(=O)Nc3ccc(C)cc3C(=O)N12	Pf growth 96h inconclusive, Pf growth 48h 13µM (no result: Shiga inhibitor, Cycloheximide cs)
COc1ccc(C(=O)Nc2nnc(SCC(=O)NCc3ccco3)s2)c(OC)c1	Shiga inhibitor 33, Cycloheximide cs 35
COc1ccc(NC(=S)N/N=C/c2cccn2Cc2ccc(F)cc2Cl)cc1	Pf growth 96h inconclusive, Pf growth 48h 3.7µM
O=C(COC(=O)c1ccc2c(c1)OCO2)Nc1ccccc1	Shiga inhibitor 41.4, Cycloheximide cs 13.3
O=[N+]([O-])c1cc(/C=N/NC(=S)Nc2ccccc2Cl)ccc1Cl	none
O=C(Nc1ccccc1)Nc1ccc(O)c2ccccc12	none (no result: Pf growth 96h, SARS PLpro yeast, Shiga inhibitor, Pf growth 48h, Cycloheximide cs)
O=C(NNc1nc2ccccc2s1)c1ccccc1F	Shiga inhibitor 59, Cycloheximide cs 29
